# Source: PubChem
# ELG1 genotoxic – inducers of genotoxicity in HEK293T ELG1-luciferase cells. Potency, µM (top dose mostly 46 µM), for inactives: at the top dose activity change, positive = activation, usual class: activators. HEK293T ELG1-luciferase reporter, luminescence, 16 h. 1.3% of 330,000 active. AID 504466; note: % of control where 0% means no effect; nearly all actives have a fitted effect of over 60% in size
#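 Step 1: seed 2,000 HEK293T ELG1-luciferase cells per well. Step 2: add compound or DMSO, incubate 16 hr at 37 °C. Step 3: ONE-Glo, 30 min at room temperature, read luminescence.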
# NPC1 promoter act – activators of NPC1 promoter; Huh7 NPC1 promoter luciferase reporter, 24 h; Potency, µM (highest dose often 9.22 µM), for the others: at the top dose activation, usual class: activators; 2.4% of 320,000 active; AID 485313; note: % of control where 0% means no effect; nearly all actives have a fitted effect of over 60% in size
#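 Quantitative HTS used a cell-based reporter: Huh7 cells stably bearing the NPC1 promoter upstream of luciferase were treated with compounds for 24 h, and promoter activation was read as luminescence.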
# ELG1 repair inh – blocks ELG1-dependent DNA repair in HEK293T cells | 2.3% of 330,000 active | Potency, µM (titrated, usually from 46.1 µM), inactives show top-dose activity change, negative = inhibition, hits mostly inhibitors | AID 504467 | HEK293T ELG1-luciferase reporter, luminescence, 16 h; DNA damage induced by 5-fluorouridine; note: % is set by controls: 0 for no effect and ±100 for the full control effect; nearly all actives have a fitted effect of over 55% in size
#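 Step one: seed 2,000 cells per well. Step two: pin-transfer compound or DMSO alongside 5-fluorouridine. Step three: incubate 16 hr, 37 °C, 5% CO2. Step four: add ONE-Glo, wait 30 min, read luminescence.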
# Rab9 prom act – activates the Rab9 promoter. 2.8% of 320,000 active. Huh7 Rab9 promoter-luciferase reporter, luminescence, 24 h. Potency, µM (highest dose often 9.22 µM), without a hit: top-dose activation, negative = inhibition, usual class: activators; note: % of control where 0% means no effect; nearly all actives have a fitted effect of over 60% in size
#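 Huh7 cells stably carrying a Rab9 promoter-luciferase reporter, 1500 cells per well in OP-MEM I with 10% FBS, treated with compound 24 hours at 37C. Luciferase activity read by luminescence after 10 minutes with Amplite reagent.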
# FLuc counter – counter-screen for miR-21 project: firefly luciferase inhibitors or activators; P08659; purified FLuc, Km substrates, luminescence inhibition; Potency, µM (highest dose often 57.5 µM), inactives show at the top dose activity change, negative = inhibition, hits mostly inhibitors; 6.9% of 360,000 active; AID 588342;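 note: plate controls were vehicle for no effect and reference inhibitor for full effect; nearly all actives have a fitted effect of over 55% in size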
# Target sequence (P08659 whole entry, looked up): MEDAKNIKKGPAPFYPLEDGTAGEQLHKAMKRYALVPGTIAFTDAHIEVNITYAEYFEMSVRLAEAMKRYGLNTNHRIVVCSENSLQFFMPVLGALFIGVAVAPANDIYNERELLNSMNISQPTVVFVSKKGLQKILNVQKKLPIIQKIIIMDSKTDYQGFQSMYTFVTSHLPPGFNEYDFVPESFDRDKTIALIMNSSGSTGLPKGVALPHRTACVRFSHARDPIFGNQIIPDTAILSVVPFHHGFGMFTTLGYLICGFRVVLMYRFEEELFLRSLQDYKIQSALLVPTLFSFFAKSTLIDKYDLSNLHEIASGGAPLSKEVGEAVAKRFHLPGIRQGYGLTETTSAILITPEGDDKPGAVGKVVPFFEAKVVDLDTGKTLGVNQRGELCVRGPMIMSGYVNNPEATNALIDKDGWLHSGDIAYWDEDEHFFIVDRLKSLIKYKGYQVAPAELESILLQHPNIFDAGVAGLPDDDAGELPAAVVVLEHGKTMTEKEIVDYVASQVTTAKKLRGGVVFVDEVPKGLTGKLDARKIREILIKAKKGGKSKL
#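 Purified P. pyralis luciferase (10nM final) with 10uM D-luciferin and 10uM ATP (Km levels) in 50mM Tris acetate pH 7.5, 10mM Mg acetate, 0.01% Tween-20, 0.05% BSA; qHTS 6-point titration, ~60 µM downward; luminescence read.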
# SMN2 splice up – SMN2 splice variant enhancement; HEK293 SMN2-luciferase splicing reporter, luminescence, 30-36 h; Potency, µM (top dose mostly 46.1 µM), inactives show top-dose activity change, positive = activation, most hits filed as activators; 2.8% of 210,000 active; note: % of control where 0% means no effect; nearly all actives have a fitted effect of over 55% in size
#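 qHTS luciferase splicing reporter: luminescence rises when SMN2 exon 7 is included in transfected HEK293 cells. Compound exposure lasted 30-36 h at 37C, with 4.5 mM final sodium butyrate as control, followed by a ONE-Glo read.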
# * = called active by the depositor; ? = inconclusive; / = no result given; [ ] = dose if it differs, or a comment. This is a sample that favours compounds with a hit; in the whole collection about 9.2% have one here. Calls come from the whole dose curve; as a rule, active = well fitted curve in the direction sought with a large enough effect; inconclusive = small, poorly fitted or top-dose-only effect, or another doubt; inactive = no such curve, though single readings can be large; an effect the other way counts as inactive or inconclusive. Potency is the fitted concentration of half-maximal effect.
SMILES,ELG1 genotoxic,NPC1 promoter act,ELG1 repair inh,Rab9 prom act,FLuc counter,SMN2 splice up
CC[N+]1=C(C)C(C)(C)c2cc(C)ccc21,-11%,-10%,13µM*,-3%,-1%,-17%
CCS(=O)(=O)c1nc(S(=O)(=O)c2ccc(Cl)cc2)c(NCc2ccc(Cl)cc2)s1,/,/,/,/,-1%,-8%
O=C(Nc1nccs1)c1ncc(Cl)c(Cl)c1Cl,-14%,0%,?,5%,13µM*,/
O=C(NCc1ccccc1)c1cccc(COc2ccc3c(c2)CCC3)c1,0.65µM*,0.35µM*,?,0.35µM*,1.3µM*,1.3µM*
COc1ccccc1C(=O)NCc1nnc(SCC(=O)Nc2nccs2)n1C,0%,-4%,2%,0%,-1%,/
O=C1N=C(O)CN1/N=C/c1ccc(-c2ccc([N+](=O)[O-])cc2)o1,/,3%[46.1 µM],/,0%[46.1 µM],/,-18%
CCSc1nnc(NC(=O)C2CCN(C(=O)c3ccc(F)cc3)CC2)s1,-1%,/,19%,/,/,/
O=C(O)CCN1C(=O)C2C3C=CC(C3)C2C1=O (configuration not stated),11%,8%,0%,3%,7%,5%
COc1ccc(/C=C/C(=O)Oc2ccc(/C=N\NC(=O)c3ccc(F)cc3)cc2)cc1,3%,6%,?,16%,3%,29%
Cc1ccc([N+](=O)[O-])c2c1C(N1CC(C)OC(C)C1)C(C)(C)O2 (configuration not stated),-3%,-1%,-1%,3%,-2%,3%
COc1ccc(-c2[nH]ncc2/C=C(/C#N)C(=O)NC2CCCCCC2)cc1,-8%,-11%,18µM*,-6%,-1%,-14%
COCCNS(=O)(=O)c1ccc(-c2ccc(S(=O)(=O)NCCOC)cc2)cc1,?,?,?,1µM*,4.3µM*,20µM*
O=C(COc1ccccc1Cl)NC(=S)Nc1cccc(NC(=O)c2ccccc2Cl)c1,0%,0%,2%,-1%,?,?
Cc1ccc(-c2nc(N/N=C/c3ccccc3[N+](=O)[O-])c3ccccc3n2)cc1,20%,1.6µM*,?,3.5µM*,0.76µM*,?
Cn1cc(CNC(=O)c2cc(-c3ccc(Br)cc3)nc3ccccc23)cn1,-10%,8%,-7%,0%,?,/
Clc1ccc(Cn2nnc(-c3ccc(N4CCOCC4)cc3)n2)cc1,7%,8%,1%,0%,?,/
CC(C)c1nn2c(=O)cc(COC(=O)c3ccc(NC(=O)CCc4ccccc4)cc3)nc2s1,/,/,/,/,0%,/
CCN(CC)C(=O)C1CCN(c2cc(C)nc3c(-c4ccc(OC)c(OC)c4)c(C)nn23)CC1,/,/,/,/,-1%,6%
CC1(C)Cc2ccccc2-c2nnc(-c3ccccc3)n21,-7%,-3%,-7%,0%,-16%,-15%
O=S(=O)(CCc1ccncc1)c1ccc(Cl)cc1,-7%,-2%,?,-6%,1%,/
CC(=O)Nc1ccc(-c2csc(NC(=O)Cc3cccc(F)c3)n2)cc1,-15%,-4%,18µM*,-2%,-2%,/
O=C(c1ccc(CSc2nc3ccncc3[nH]2)cc1)N1CCCCCC1,?,?,?,?,15µM*,/
O=C(COCc1cc(-c2cccs2)on1)N1CCN(c2ccc(F)cc2)CC1,/,/,/,/,4%,/
O=C(NC(=S)Nc1ccccc1)c1cc(-c2ccccc2)nc2ccccc12,1%,-3%,-16%,-6%,-5%,20%
COc1ccccc1NC(=O)C(=O)N/N=C/c1cccs1,?,26%,?,?,9.5µM*,10%[1.84 µM]
Cc1nn(-c2ccccc2)c(C)c1C(=O)OCC(=O)Nc1cccc(S(N)(=O)=O)c1,-19%,0%,?,-4%,?,/
